The nature of test [1]: Nuclear factor erythroid 2-related factor 2/antioxidant responsive element (Nrf2/ARE) small molecule agonists: qHTS cell viability counter screen in human keratinocytes (AID 1919968; active means well fitted curve in the direction sought with a large enough effect in the repeat runs; an effect the other way counts as inactive or inconclusive; further: nearly all actives have a fitted effect of over 55% in size). An outline of the steps:
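Fluorescence read-out from CellTiter-Fluor after 1 h at 37 C. Wells held HaCaT-derived ARE-luciferase reporter cells (1,500/well) treated 23 h with DMSO-dissolved compounds. Run in the same wells as the luciferase agonist read.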

Test [2] is described as follows: Nuclear factor erythroid 2-related factor 2/antioxidant responsive element (Nrf2/ARE) small molecule agonists: luciferase reporter gene qHTS assay in human keratinocytes (AID 1919969; further: nearly all actives have a fitted effect of over 35% in size). (Reporter assays use an easily measured gene product as a stand-in for the process of interest.)
The target in test [3] is Gonadotropin-releasing hormone receptor (Homo sapiens) (UniProt P30968). As to the kind of experiment: Human gonadotropin-releasing hormone receptor (GnRHR) small molecule agonists, calcium flux assay in GnRHR-HEK293 cells (AID 1920063). Further: nearly all actives have a fitted effect of over 35% in size. The method, boiled down: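 Calcium-dye fluorescence, Ex/Em=480/540, recorded every 1 sec over 3 min after compound addition to GnRHR-HEK293 cells. Cells had been seeded 18 hours earlier and dye-loaded for 1 hour at 37 C. Fifteen concentrations, triplicates.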
Gonadotropin-releasing hormone receptor (Homo sapiens), sequence (P30968 whole entry, looked up): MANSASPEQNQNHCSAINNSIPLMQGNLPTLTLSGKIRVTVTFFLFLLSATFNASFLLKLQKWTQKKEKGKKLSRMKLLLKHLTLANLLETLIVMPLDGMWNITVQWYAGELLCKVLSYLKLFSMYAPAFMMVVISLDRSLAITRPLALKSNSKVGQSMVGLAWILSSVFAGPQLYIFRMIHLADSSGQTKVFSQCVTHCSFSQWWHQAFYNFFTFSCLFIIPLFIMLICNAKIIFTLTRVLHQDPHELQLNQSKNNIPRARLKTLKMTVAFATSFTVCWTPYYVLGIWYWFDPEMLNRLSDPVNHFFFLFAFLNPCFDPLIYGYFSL
(Calcium assays in cells follow changes in intracellular calcium, usually with a dye or a luminescent sensor.)

Test [4] addresses KiSS-1 receptor (Homo sapiens) (UniProt Q969F8). As to the kind of experiment: Human kisspeptin (KISS1R) small molecule agonists, calcium flux assay in KISS1R-HEK293 cells (AID 1920064; active means well fitted curve in the direction sought with a large enough effect in the repeat runs; an effect the other way counts as inactive or inconclusive). The method, boiled down:
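Calcium flux read-out: kinetic fluorescence at Ex/Em=480/540, 1 s intervals over 3 min, after pin-tool compound addition to dye-loaded KISS1R-HEK293 cells. Fifteen concentrations, triplicates.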

Test [5] in a line: G protein-coupled receptor (GPCR) small molecule agonists, calcium flux assay: HEK293 wild type cell line counter screen (AID 1920065). The method, boiled down: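 Agonist mode; 18 h seeding at 37 C, 1 h dye load at 37 C; compounds pinned from DMSO, ATP as positive control; kinetic fluorescence 480/540 nm, 3 min, 1 s reads; 15 concentrations, triplicate.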
The nature of test [6]: p53 small molecule agonists, cell-based qHTS assay with human liver microsomes (AID 1963577). The method, boiled down:
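Compounds act here after metabolic activation: human liver microsomes and NADPH, both at 0.5 mg/mL final, were co-added to p53RE-bla cells. Incubation ran 16 h at 37 C, followed by LiveBLAzer detection.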

Test [7] is described as follows: p53 small molecule agonists, cell-based qHTS assay with rat liver microsomes (AID 1963578). The method, boiled down: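 Read-out is beta-lactamase reporter fluorescence (LiveBLAzer, 2 h, room temperature, dark) in p53RE-bla cells treated 16 h at 37 C with compound, rat liver microsomes and NADPH, both 0.5 mg/mL final.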
In general terms: Quantitative high-throughput screening tests each substance at several concentrations.

Test [8] can be described thus: p53 small molecule agonists, cell-based qHTS assay with human liver microsomes: qHTS cell viability counter screen (AID 1963579). Further: nearly all actives have a fitted effect of over 45% in size. The method, boiled down: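 Cells carrying the p53 response-element beta-lactamase reporter are treated for 16 h at 37 C with test compounds in the presence of human liver microsomes and NADPH (both 0.5 mg/mL final); ATP-based CellTiter-Glo luminescence then reports viability.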

Test [9] in a line: p53 small molecule agonists, cell-based qHTS assay with rat liver microsomes: qHTS cell viability counter screen (AID 1963580). Further: nearly all actives have a fitted effect of over 45% in size. The method, boiled down: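 Counter screen for cytotoxicity under metabolic activation: rat liver microsomes and NADPH, 0.5 mg/mL final each, added with compounds to p53RE-bla HCT-116 cells; 16 h at 37 C, then ATP luminescence read.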
Test [10] in a line: p53 small molecule agonists, cell-based qHTS assay: qHTS cell viability counter screen (AID 1963581). Further: nearly all actives have a fitted effect of over 45% in size. An outline of the steps: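 Cytotoxicity read-out: ATP-based luminescence (CellTiter-Glo, 30 min RT) measured in the same wells as the p53 reporter assay, HCT-116 p53RE-bla cells, 16 h compound exposure at 37 C.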
The target of test [11] is 5-hydroxytryptamine receptor 2A (Homo sapiens) (UniProt P28223). As to the kind of experiment: 5-hydroxytryptamine receptor 2A (HTR2A) small molecule agonists, cell-based qHTS assay (AID 1963587). Further: nearly all actives have a fitted effect of over 30% in size. The method, boiled down: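 HTR2A-CHO cells, plated 18 h at 37 C/5% CO2, dye-loaded 1 h at 37 C; compounds in DMSO added by pin tool (agonist mode). Intracellular calcium flux read as kinetic fluorescence on FDSS over 2 min at 1 s intervals.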
5-hydroxytryptamine receptor 2A (Homo sapiens), sequence (P28223 whole entry, looked up): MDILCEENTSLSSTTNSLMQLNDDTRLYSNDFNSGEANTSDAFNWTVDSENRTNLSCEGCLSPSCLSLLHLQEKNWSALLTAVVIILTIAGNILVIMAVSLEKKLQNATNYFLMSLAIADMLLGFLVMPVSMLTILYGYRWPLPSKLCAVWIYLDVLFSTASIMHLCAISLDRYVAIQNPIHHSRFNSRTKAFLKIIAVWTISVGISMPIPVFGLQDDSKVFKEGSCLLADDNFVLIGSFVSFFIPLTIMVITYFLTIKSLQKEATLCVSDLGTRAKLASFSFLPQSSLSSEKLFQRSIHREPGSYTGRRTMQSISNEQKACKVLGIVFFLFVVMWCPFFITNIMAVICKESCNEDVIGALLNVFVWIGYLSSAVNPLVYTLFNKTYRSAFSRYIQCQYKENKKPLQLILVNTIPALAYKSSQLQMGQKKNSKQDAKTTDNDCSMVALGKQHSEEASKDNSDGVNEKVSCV

Test [12] concerns the target Muscarinic acetylcholine receptor M1 (Homo sapiens) (UniProt P11229). As to the kind of experiment: Cholinergic receptor muscarinic 1 (CHRM1) small molecule antagonists, cell-based qHTS assay (AID 1963588). Further: nearly all actives have a fitted effect of over 40% in size. Further: potency means the concentration at half of the fitted maximal effect. An outline of the steps: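 Compounds were tested at 15 concentrations in three independent runs. Dye-loaded CHRM1-CHO cells were exposed 5 min at room temperature before stimulation by acetylcholine added at 50nM. Intracellular calcium was read kinetically on FDSS for 3 min.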

Test [13] has the same target. Kind of test: Cholinergic receptor muscarinic 1 (CHRM1) small molecule agonists, cell-based qHTS assay (AID 1963589). Further: nearly all actives have a fitted effect of over 35% in size. An outline of the steps: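 Calcium flux read-out: kinetic fluorescence at 1 sec intervals after pin-tool compound addition to dye-loaded CHRM1-CHO cells (human M1). Agonist mode; 15 concentrations tested in triplicate independent runs.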
Test [14] can be described thus: cAMP Responsive Elements (CRE) small molecule agonists, cell-based qHTS assay (AID 1963590). An outline of the steps: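 Beta-lactamase reporter readout: LiveBLAzer B/G FRET substrate, 2 h at room temperature, added after 3 h compound treatment of CRE-bla HEK 293T cells at 37 C/5% CO2.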
A short description of test [15]: cAMP Responsive Elements (CRE) small molecule antagonists, cell-based qHTS assay (AID 1963591; active means well fitted inhibition curve with a large enough effect in the signal ratio in the repeat runs, not every such curve was filed as active; the % refers to the signal ratio). The method, boiled down:
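HEK293T CRE-bla; 18 h preincubation; compound pin-transfer; NKH477 0.25 uM final, 3 h, 37 C; LiveBLAzer FRET substrate 2 h RT.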

The target of test [16] is Beta-2 adrenergic receptor (Homo sapiens) (UniProt P07550). Kind of test: Adrenergic beta2 receptor (ADRB2) small molecule antagonists, cell-based qHTS assay (AID 1963592). Further: series mostly up to about 92 µM; nearly all actives have a fitted effect of over 50% in size. The method, boiled down: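 Assay format: CHO-ADRB2 cells, 18-20hr seeding at 37C/5% CO2, then compound plus 1nM isoproterenol agonist mix for 0.5hr RT. Homogeneous time-resolved fluorescence cAMP detection after 1hr, expressed as 665/615 nm ratio.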
Beta-2 adrenergic receptor (Homo sapiens), sequence (P07550 whole entry, looked up): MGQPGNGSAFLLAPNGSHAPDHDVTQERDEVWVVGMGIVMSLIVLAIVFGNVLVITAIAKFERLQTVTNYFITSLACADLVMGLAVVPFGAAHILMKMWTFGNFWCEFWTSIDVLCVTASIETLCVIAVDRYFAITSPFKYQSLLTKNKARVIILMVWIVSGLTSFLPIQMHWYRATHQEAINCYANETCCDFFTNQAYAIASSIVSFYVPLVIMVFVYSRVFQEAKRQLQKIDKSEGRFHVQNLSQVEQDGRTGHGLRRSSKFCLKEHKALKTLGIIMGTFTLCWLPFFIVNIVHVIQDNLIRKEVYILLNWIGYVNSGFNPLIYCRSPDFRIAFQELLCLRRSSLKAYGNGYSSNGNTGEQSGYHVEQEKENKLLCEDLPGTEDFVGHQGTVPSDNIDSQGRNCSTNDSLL

In test [17] the target is D(2) dopamine receptor (Homo sapiens) (UniProt P14416). As to the kind of experiment: Dopamine D2 receptor (DRD2) small molecule agonists, cell-based qHTS assay (AID 1963594). Further: nearly all actives have a fitted effect of over 35% in size. The method, boiled down:
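HEK293 cells stably expressing DRD2 were cultured 24 h at 37 C, then given Ro20-1724 (0.1 mM final) and compounds for 10 min at room temperature. NKH477 (200nM) was then added for 30 min. cAMP was read by HTRF.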

For test [18] the target is unchanged. Kind of test: Dopamine D2 receptor (DRD2) small molecule antagonists, cell-based qHTS assay (AID 1963595; active means well fitted inhibition curve with a large enough effect in the signal ratio in the repeat runs, with a control signal flat; the % refers to the signal ratio). An outline of the steps:
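HEK293 cells stably expressing DRD2 were preincubated with 0.1 mM Ro20-1724, then with compound for 10 min at room temperature. Cells were stimulated with 200 nM NKH477 plus 12 nM quinpirole for 30 min, and cAMP was read by HTRF.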

In test [19] the target is 5-hydroxytryptamine receptor 2A (Homo sapiens) (UniProt P28223). Kind of test: 5-hydroxytryptamine receptor 2A (HTR2A) small molecule antagonists, cell-based qHTS assay (AID 1963586). Further: nearly all actives have a fitted effect of over 45% in size. The method, boiled down:
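CHO cells stably expressing human HTR2A were plated for 18 h at 37 C, then loaded with calcium dye for 1 h. Compounds were preincubated 5 min at room temperature before DOI (4 nM solution) was added. Kinetic fluorescence was read for 3 min.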

Values without a mark were called inactive. Inconclusive results are not listed. Activity calls are given as the source filed them. Unless noted, the call rests on the fitted dose curve.

Muscarinic acetylcholine receptor M1 (Homo sapiens), sequence (P11229 whole entry, looked up): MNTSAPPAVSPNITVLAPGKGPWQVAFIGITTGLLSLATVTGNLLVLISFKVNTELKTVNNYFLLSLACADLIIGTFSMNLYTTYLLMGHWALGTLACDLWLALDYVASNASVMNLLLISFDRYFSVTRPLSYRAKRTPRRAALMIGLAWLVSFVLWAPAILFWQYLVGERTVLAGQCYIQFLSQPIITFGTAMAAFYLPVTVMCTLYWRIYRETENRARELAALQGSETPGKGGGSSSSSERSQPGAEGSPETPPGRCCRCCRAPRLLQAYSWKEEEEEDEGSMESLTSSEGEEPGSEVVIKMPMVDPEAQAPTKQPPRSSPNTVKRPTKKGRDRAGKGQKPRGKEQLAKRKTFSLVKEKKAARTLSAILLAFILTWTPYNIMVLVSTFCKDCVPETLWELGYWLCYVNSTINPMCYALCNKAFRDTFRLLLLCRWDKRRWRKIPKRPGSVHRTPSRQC
D(2) dopamine receptor (Homo sapiens), sequence (P14416 whole entry, looked up): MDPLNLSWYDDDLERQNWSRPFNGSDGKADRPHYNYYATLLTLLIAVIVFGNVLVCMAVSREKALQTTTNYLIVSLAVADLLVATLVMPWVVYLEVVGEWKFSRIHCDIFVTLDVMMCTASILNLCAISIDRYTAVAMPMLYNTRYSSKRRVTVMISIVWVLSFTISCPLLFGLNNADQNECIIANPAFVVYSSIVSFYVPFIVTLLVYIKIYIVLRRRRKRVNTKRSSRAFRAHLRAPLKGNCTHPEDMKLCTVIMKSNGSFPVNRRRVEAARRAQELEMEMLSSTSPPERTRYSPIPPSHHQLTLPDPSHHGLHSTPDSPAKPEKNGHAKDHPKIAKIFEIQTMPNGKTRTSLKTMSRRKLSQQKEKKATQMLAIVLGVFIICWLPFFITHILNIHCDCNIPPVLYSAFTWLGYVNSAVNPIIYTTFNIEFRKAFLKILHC
KiSS-1 receptor (Homo sapiens), sequence (Q969F8 whole entry, looked up): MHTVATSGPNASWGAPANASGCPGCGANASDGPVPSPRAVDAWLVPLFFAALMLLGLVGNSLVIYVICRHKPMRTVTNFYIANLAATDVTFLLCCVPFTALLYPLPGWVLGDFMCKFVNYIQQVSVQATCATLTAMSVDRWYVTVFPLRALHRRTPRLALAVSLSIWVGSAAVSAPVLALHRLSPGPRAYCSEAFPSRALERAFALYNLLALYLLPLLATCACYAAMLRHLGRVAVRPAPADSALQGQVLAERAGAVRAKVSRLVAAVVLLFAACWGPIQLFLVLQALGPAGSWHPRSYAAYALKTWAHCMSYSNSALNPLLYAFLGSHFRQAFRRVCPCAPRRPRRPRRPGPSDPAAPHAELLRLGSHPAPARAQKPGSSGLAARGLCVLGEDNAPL

As to `CC(Cl)C(Cl)Cl` (centres undefined), the Potency entry in [1], in test [2], in [3], in [6], in test [7] and in [8] was “inactive” throughout. For the same compound, the Potency entry in test [9], in [10], in test [11], in test [12], in test [13] and in [14] was “inactive” throughout. The Potency result in [15], in [16], in test [17] and in [18] was “inactive” each time. Further, the result in test [4] and in test [5] was inactive.

For the compound `O=C1CCC(C2CCCCC2)CC1`, the Potency result in test [1], in [2], in test [3], in [6], in test [7] and in test [8] was “inactive” each time. The Potency result in test [9], in test [10], in test [19], in [11], in test [13] and in [14] was “inactive” in each case. For the same compound, the Potency entry in test [15], in test [16], in test [17] and in [18] was “inactive” throughout. Also, the result in [4] and in test [5] was inactive.

Consider `O=C1N(c2ccccc2)c2ccccc2C1(Cc1ccncc1)Cc1ccncc1`, for which the Potency entry in test [1], in test [2], in [3], in test [6], in test [7] and in test [8] was “inactive” each time. In addition, the Potency result in test [9], in test [10], in test [19], in [11], in test [13] and in test [14] was “inactive” throughout. The Potency entry in test [15], in [16], in [17] and in test [18] was “inactive” in each case. The result in [4] and in test [5] was inactive.

With `CC[N+]1(CC)CCC(=C(c2ccccc2)c2ccccc2)C1C` (centres undefined), the Potency entry in test [1], in [2], in test [3], in test [6], in [7] and in [8] was “inactive” throughout. For the same compound, the Potency entry in test [9], in test [10], in test [11], in test [13], in test [14] and in test [15] was “inactive” in each case. The Potency entry in test [16] and in test [18] was “inactive” each time. The result in [4] and in [5] was inactive. Also, the Potency in [12] is 25.9 nM (active).

Take `O=C(O)Cc1ccc2c(c1)C(=O)c1ccccc1CO2`: the Potency result in test [1], in test [2], in test [3], in test [6], in test [7] and in test [8] was “inactive” each time. In addition, the Potency result in [9], in test [10], in test [19], in test [11], in test [12] and in test [13] was “inactive” each time. In addition, the Potency entry in test [16] and in [18] was “inactive” throughout. Also, the result in [4] and in test [5] was inactive.

As to `O=C(O)Cc1csc(-c2ccc(Cl)cc2)n1`, the Potency result in test [1], in test [2], in test [3], in test [6], in test [7] and in test [8] was “inactive” in each case. The Potency result in test [9], in [10], in test [19], in test [11], in [12] and in test [13] was “inactive” throughout. Further, in test [18], the Potency result was “inactive”. The outcome in test [4] and in test [5] was inactive.

In the case of `Nc1ccc2cc(S(=O)(=O)O)ccc2c1`, the Potency entry in test [1], in test [2], in [3], in test [6], in [7] and in test [8] was “inactive” each time. The Potency result in test [9], in test [10], in test [19], in test [12], in test [13] and in test [14] was “inactive” throughout. The Potency result in test [15], in test [16] and in test [17] was “inactive” in each case. The result in test [4] and in test [5] was inactive.

The values are drawn from PubChem BioAssay (Tox21).
